Screens as filed in PubChem BioAssay.
A selection: hits, their analogues and other compounds. The true share with any hit is near 5.9%.
rCAG RNA binder = binders of r(CAG) RNA repeats, primary screen, biochemical, fluorescence. r(CAG) RNA repeat, TO-PRO-1 dye displacement fluorescence. inhibition, % at 3 µM. AID 651821, 2012. actives 1.3% (n = 370,000);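 active = inhibition above the plate cutoff, the mean of all test compounds on that plate plus 3 SD, cut at about 35% in these data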;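 note: 0% = DMSO alone and 100% = 100 µM mitoxantrone as full dye displacement; higher means more dye released from RNA so lower well fluorescence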
ABHD5-PLIN5 inh = ABHD5-PLIN5 interaction inhibitors, primary screen, cell lysate, split luciferase complementation, luminescence; Perilipin-5 (Homo sapiens) + 1-acylglycerol-3-phosphate O-acyltransferase ABHD5 (Homo …; Split G. princeps luciferase complementation, 4 h; inhibition, % at 4 µM; actives 0.78% (n = 360,000); AID 602281, 2012;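 active = inhibition above the mean inhibition across every tested compound plus 3 SD, cut at about 22% in these data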;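 note: 0% = DMSO only wells and the 100% control is not disclosed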
LANA-H2B inh = blockers of LANA interaction with H2A/H2B – biochemical, FP readout, HTS, primary screen; cell-free LANA-H2A/H2B peptide, fluorescence polarization; inhibition, % (no concentration beside the values); actives 0.6% (n = 320,000); AID 2629, 2010; in the data active = inhibition mostly above about 10%, no sharp cut-off; inactive = mostly below about 6.7%
PRMT1 FP inh = PRMT1 methyltransferase inhibitors, primary screen, biochemical, fluorescence polarization; inhibition, % at 2.79 µM; recombinant PRMT1, activity-based probe fluorescence polarization; Protein arginine N-methyltransferase 1 (Homo sapiens), Q99873; AID 652257, 2013; actives 1.3% (n = 370,000);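 active = inhibition above about 21% made by adding two undisclosed values, limit read from the data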
Rtt109 Vps75 = inhibitors of C. albicans Rtt109/Vps75 HAT, primary screen, biochemical, ThioGlo CoA-SH fluorescence, plate reader; inhibition, % at 34.9 µM; Histone acetyltransferase RTT109 (Candida albicans (strain SC5314 / ATCC MYA-2876)), …; AID 540336, 2011; actives 0.16% (n = 330,000); purified Rtt109/Vps75, 4 h;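 active = inhibition of at least 50% in every replicate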
ALR inh = inhibitors of human ALR sulfhydryl oxidase, primary screen, biochemical, H2O2 detection, HRP-luminol luminescence, single point | purified ALR, DTT oxidation | inhibition, % (no concentration beside the values) | actives 3.8% (n = 290,000) | AID 485317, 2010;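 active = mean replicate inhibition above about 79%, with every replicate also reaching it, limit read from the data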
Target sequence (P55789 whole entry, looked up): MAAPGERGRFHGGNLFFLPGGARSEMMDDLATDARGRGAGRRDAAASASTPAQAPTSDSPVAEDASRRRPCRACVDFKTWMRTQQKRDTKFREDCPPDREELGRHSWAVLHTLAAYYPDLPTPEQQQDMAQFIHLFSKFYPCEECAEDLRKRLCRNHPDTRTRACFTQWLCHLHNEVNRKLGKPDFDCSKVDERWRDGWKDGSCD
ABHD5 PLIN5 conf = ABHD5-PLIN5 interaction inhibitors, confirmation, biochemical, luminescence; shares compounds with ABHD5-PLIN5 inh; inhibition, % at 4 µM; actives 67% (n = 2,200); in the data active = inhibition above about 23%;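 note: 0% = DMSO vehicle wells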
HNF4 split-luc = HNF4 dimerization inhibitors, counter-screen for ABHD5-PLIN5 interaction inhibitor project, biochemical, split-luciferase complementation, luminescence. shares compounds with ABHD5-PLIN5 inh. actives 77% (n = 2,200). inhibition, % at 4 µM;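 active = mean inhibition across replicate wells exceeding the computed hit threshold, cut at about 13% in these data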;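 note: light from luciferase halves that rejoin when HNF4 fusion proteins dimerize; 0% = DMSO only wells and the 100% control is not given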
Target sequence (P41235 whole entry, looked up, the tested form may be a part): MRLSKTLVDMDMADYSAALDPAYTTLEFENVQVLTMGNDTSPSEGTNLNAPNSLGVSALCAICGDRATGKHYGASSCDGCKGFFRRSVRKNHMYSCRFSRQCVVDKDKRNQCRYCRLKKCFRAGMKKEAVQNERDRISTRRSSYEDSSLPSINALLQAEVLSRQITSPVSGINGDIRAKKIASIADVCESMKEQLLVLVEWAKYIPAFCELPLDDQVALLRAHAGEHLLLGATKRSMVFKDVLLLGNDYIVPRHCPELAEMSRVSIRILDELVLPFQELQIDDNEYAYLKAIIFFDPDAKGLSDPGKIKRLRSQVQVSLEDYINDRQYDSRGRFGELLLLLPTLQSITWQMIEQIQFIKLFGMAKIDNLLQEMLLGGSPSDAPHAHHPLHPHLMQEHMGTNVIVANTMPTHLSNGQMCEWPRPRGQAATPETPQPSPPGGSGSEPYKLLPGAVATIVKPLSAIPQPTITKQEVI
* = called active by the depositor; / = no result shown; ! = repeats disagree.

SMILES | rCAG RNA binder | ABHD5-PLIN5 inh | LANA-H2B inh | PRMT1 FP inh | Rtt109 Vps75 | ALR inh | ABHD5 PLIN5 conf | HNF4 split-luc
CN1OC[C@@H]2CN(Cc3ccccc3)[C@H](c3cccc(-c4ccccc4)c3)C[C@@H]21 | 2.5 | -1.2 | / | 0.6 | / | / | / | /
CC(C)Oc1ccc(C(=O)/C=C2/C(=O)Nc3ccccc32)cc1 | 13.7 | 62.4* | -1.3 | 6.8 | -16.3 | / | 81.5* | 85.9*
CCOC(=O)Cn1c(=N)n(CCOc2ccc3ccccc3c2)c2ccccc21 | 16.0 | 25.1* | 1.0 | -0.3 | 20.3 | -10.0 | 9.4 | 8.8
O=C(NCc1cccc(F)c1)c1cccc2c1C(=O)c1ccc(N3CCOCC3)cc1S2(=O)=O | 0.7 | 25.3* | -1.7 | -0.2 | -7.6 | -7.6 | -1.0 | 16.4*
COc1ccc(CCC(=O)Nc2cc3c4c(c2)CCC(=O)N4CCC3)cc1 | -4.4 | -8.6 | 1.0 | 0.2 | -5.7 | -5.6 | / | /
COc1ccc(OC)c2sc(NC(=O)C3=COCCO3)nc12 | 3.1 | 37.9* | -0.5 | -3.4 | -10.6 | -35.9 | 10.7 | 3.9
Cc1cccc2nc(-c3ccco3)c(Nc3ccccc3)n12 | -2.1 | 7.0 | -0.2 | 0.5 | -1.1 | / | / | /
CC/C(=C(\c1ccccc1)c1ccc(OCCN(C)C)cc1)c1ccccc1 | 0.6 | 38.2*! | -2.1 | 3.6 | 34.2 | -13.8 | 72.4* | 25.8*
COc1ccc(-c2cc(C(=O)NCCCN3CCOCC3)on2)cc1OC | -8.2 | 3.0 | 0.4 | -2.0 | 24.6 | 46.9 | / | /
COc1ccc(C2C(C(=O)N3CCN(c4ccccc4C)CC3)CC(=O)N2c2ccc(OC)cc2)cc1 (stereo not drawn) | 2.4 | / | / | -3.1 | / | / | / | /
C#CCn1cc2c(c1-c1ccccc1)c(=O)n(C)c(=O)n2C | 1.2 | 0.5 | / | 2.6 | / | / | / | /
CC(=O)OCC1=C[C@@H]2OC(=O)C3=CO[C@@H](O[C@@H]4O[C@H](CO)[C@@H](O)[C@H](O)[C@H]4O)[C@H]1[C@@H]32 | 0.4 | -1.7 | -0.8 | -2.1 | 4.9 | -4.1 | / | /
COc1ccc(NC(=O)c2cccc3c(-c4ccc(O)c(OC)c4)coc23)cc1 | 16.0 | -1.6 | / | 2.4 | / | / | / | /
COc1ccc(CCNC(=O)C(F)(F)F)cc1S(N)(=O)=O | 2.3 | -2.0 | / | -3.8 | / | / | / | /
O=C(Oc1ccccc1)N1CCCCC1 | 1.9 | -4.2 | / | 2.6 | / | / | / | /
CN(C)c1ccc(-c2[nH][nH]c(=O)c2NC(=O)c2ccc3ccccc3n2)cc1 | 11.1 | 54.2* | / | 5.1 | / | / | -52.1 | 47.9*
COc1ccc(-n2c(N)c(C(=O)NCc3ccco3)c3nc4ccccc4nc32)c(OC)c1 | 13.9 | 28.9* | -2.4 | 5.3 | -36.7 | -14.6 | 50.7* | 67.5*
Cn1cccc1/C=C1\CC(C(C)(C)C)C/C(=C\c2cccn2C)C1=O (stereo not drawn) | -2.2 | 25.5* | -1.8 | 1.4 | 3.3 | / | 12.4 | 25.9*
CN(C)c1ccc(/C=C2/C[N+](C)(C)C/C(=C/c3ccc(N(C)C)cc3)C2=O)cc1 | 13.2 | 38.7* | / | -2.9 | 3.7 | / | 49.7* | 41.7*
CN(C)c1ccc(-c2[nH][nH]c(=O)c2NC(=O)c2ccccn2)cc1 | 6.3 | 59.6* | / | -3.5 | / | / | 6.8 | 44.9*
CC(C)c1ccc(CN(C(=O)c2cc3ccccc3oc2=O)C2CCS(=O)(=O)C2)cc1 (stereo not drawn) | 1.3 | -3.4 | 4.5 | 0.5 | 16.8 | -0.4 | / | /
CC(=O)Nc1ccc(S(=O)(=O)NCCC(=O)OCC(=O)c2cc(C)ccc2C)cc1 | 6.1 | 2.8 | / | -3.6 | 3.6 | / | / | /
NC(=O)c1cc2cc(Br)ccc2oc1=NCc1ccccc1 | 2.4 | 61.7* | 0.3 | -3.1 | -1.0 | 5.6 | 5.6 | 29.2*
CC(C)(C)C(=O)/C(=C/c1ccncc1)n1cncn1 | -5.3 | 28.8* | -1.9 | 17.9 | -5.2 | 6.1 | 51.1* | 47.5*
O=C(NCc1ccccc1)C(c1ccccc1)n1c(=O)c(-c2ccco2)nc2ccccc21 (stereo not drawn) | 26.4 | 74.3* | / | 13.5 | / | / | 48.1* | 11.7
SMILES | rCAG RNA binder | ABHD5-PLIN5 inh | LANA-H2B inh | PRMT1 FP inh | Rtt109 Vps75 | ALR inh | ABHD5 PLIN5 conf | HNF4 split-luc
O=C(NCc1ccccc1)C(c1ccc(C(F)(F)F)cc1)n1c(=O)c(-c2ccco2)nc2ccccc21 (stereo not drawn) | 36.4* | 74.3* | / | 16.9 | / | / | 94.5* | 43.9*
O=C1/C(=C\c2ccccc2)CN(C(=O)CCN2CCCCC2)C/C1=C/c1ccccc1 | 0.3 | 98.3* | / | 5.9 | -14.7 | / | 103.1* | 108.0*
Cn1cc(CN2CCC(C(=O)NC(c3ccc(F)cc3)c3ccc4ccccc4n3)CC2)c2ccccc21 (stereo not drawn) | 0.9 | 23.6* | / | -8.2 | / | / | 12.1 | 11.1
O=C1/C(=C/c2ccco2)CCc2ccccc21 | 17.5 | -2.2 | -1.3 | 7.2 | 2.8 | -6.3 | / | /
COC(=O)N1C[C@H](OC(=S)Nc2ccc(OC)cc2OC)[C@H]2C[C@@H]1c1ccccc1O2 | 5.0 | / | / | 3.5 | / | / | / | /
COc1ccc(C(NC(=O)/C=C/c2ccco2)c2ccc(OC)c(OC)c2)cc1OC | 16.5 | 24.1* | 4.3 | 17.8 | -10.4 | -5.6 | 59.3* | 53.8*
CCOc1ccc(C(C)=O)cc1N1C(=O)C2C3C=CC(O3)C2C1=O (stereo not drawn) | / | 30.0* | -1.0 | / | -13.9 | 2.9 | 16.8 | 80.1*
CCCCN1C(=O)/C(=C/C=C2\SCCN2C)SC1=S | -65.7 | 29.8* | / | -46.0 | 6.0 | / | 25.4* | 20.8*
Fc1cccc(Cl)c1CN1CCN(c2ncc(Cc3ccccc3)cn2)CC1 | -0.5 | / | / | 2.5 | / | / | / | /
COc1ccccc1/C=C/C(=O)c1ccc(Cl)cc1 | 0.3 | 27.1* | / | -0.3 | -3.3 | / | 69.2* | 48.7*
O=C(N/N=C/c1ccc(N2CCCCC2)o1)c1ccccc1 | 6.8 | 4.4 | -18.4 | 13.0 | 33.6 | -45.5 | / | /
Cc1c(C(=O)N(Cc2ccco2)Cc2cccs2)oc2ccccc12 | 25.3 | 28.1* | -0.2 | 19.2 | 5.7 | 9.2 | 19.5 | 14.5*
C=C(C)C(=O)NNc1ccccc1 | -1.6 | 3.1 | -1.4 | -0.2 | 0.9 | 31.0 | / | /
O=C(NCc1ccccc1)C(c1cc2ccccc2o1)n1c(=O)c(-c2ccco2)nc2ccccc21 (stereo not drawn) | 30.6 | 90.6* | / | 14.5 | / | / | 62.4* | 15.3*
COC(=O)c1cc(=O)n(Cc2cccs2)c(=Nc2ccc(F)cc2)s1 | 4.2 | 44.8* | -1.9 | 2.0 | 2.8 | 3.0 | 64.5* | 43.7*
